# Measurements: the supplement of paper PMC8728848
# This is one part of a sample in which the strongest signals are shown more often than they occur.
# B1: DC-ASGPR-short (Homo sapiens) (protein)
# chain: MTRTYENFQYLENKVKVQGFKNGPLPLQSLLQRLRSGPCHLLLSLGLGLLLLVIICVVGFQNSKFQRDLVTLRTDFSNFTSNTVAEIQALTSQGSSLEETIASLKAEVEGFKQERQAVHSEMLLRVQQLVQDLKKLTCQVATLNNNASTEGTCCPVNWVEHQDSCYWFSHSGMSWAEAEKYCQLKNAHLVVINSREEQNFVQKYLGSAYTWMGLSDPEGAWKWVDGTDYATGFQNWKPGQPDDWQGHGLGGGEDCAHFHPDGRWNDDVCQRPYHWVCEAGLGQTSQESH
# Assays:
# Test in all cases: glycan array binding signal (z-score within array); higher = stronger binding
# Conditions in all cases: glycan notation: IUPAC condensed, linker removed
# [1] = molecular target: GlcNAc(b1-3)[GlcNAc(b1-6)]GalNAc
# Procedure, shortened: (§1)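 The binding signal is a Z-score computed within each array and averaged over linkers. Arrays of the same protein sequence at different concentrations or buffers were also averaged together. Data originate from 3228 arrays in the Consortium for Functional Glycomics database, kept only where the protein sequence was available.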
# GlcNAc(b1-6)GalNAc = molecular target: GlcNAc(b1-6)GalNAc
# Procedure, shortened: as §1
# [2] = molecular target: GlcNAc6S(b1-3)Gal(b1-4)GlcNAc
# Procedure, shortened: as §1
# [3] = molecular target: Neu5Ac(a2-3)Gal(b1-3)GalNAc6S
# Procedure, shortened: as §1
# [4] = molecular target: Neu5Ac(a2-3)Gal(b1-3)GlcNAc(b1-6)GalNAc
# Procedure, shortened: as §1
# [5] = molecular target: Neu5Ac(a2-3)Gal(b1-3)[Neu5Ac(a2-6)]GalNAc
# Procedure, shortened: as §1
# [6] = molecular target: Neu5Ac(a2-3)Gal(b1-4)GlcNAc(b1-6)[Gal(b1-3)]GalNAc
# Procedure, shortened: as §1
# [7] = molecular target: Neu5Ac(a2-3)Gal(b1-4)[Fuc(a1-3)]GlcNAc(b1-2)Man
# Procedure, shortened: as §1
# [8] = molecular target: Neu5Ac(a2-3)Gal(b1-4)[Fuc(a1-3)]GlcNAc(b1-6)[Gal(b1-3)]GalNAc
# Procedure, shortened: as §1
# [9] = molecular target: Neu5Ac(a2-6)Gal(b1-4)GlcNAc(b1-2)Man(a1-6)[Man(a1-3)]Man(b1-4)GlcNAc(b1-4)GlcNAc
# Procedure, shortened: as §1
# [10] = molecular target: Neu5Ac(a2-6)Gal(b1-4)GlcNAc(b1-2)[Neu5Ac(a2-6)Gal(b1-4)GlcNAc(b1-4)]Man(a1-3)[GlcNAc(b1-4)][Neu5Ac(a2-6)Gal(b1-4)GlcNAc(b1-4)Man(a1-6)]Man(b1-4)GlcNAc(b1-4)GlcNAc
# Procedure, shortened: as §1
# [11] = molecular target: Neu5Ac(a2-8)Neu5Ac(a2-3)Gal(b1-4)Glc
# Procedure, shortened: as §1
# [12] = molecular target: Neu5Gc(a2-8)Neu5Gc(a2-6)Gal(b1-4)GlcNAc
# Procedure, shortened: as §1
# [13] = molecular target: Neu5Gc(b2-6)Gal(b1-4)GlcNAc
# Procedure, shortened: as §1
binder,measurement,setting,value
B1,glycan array binding signal (z-score),[1],-0.234
same,glycan array binding signal (z-score),GlcNAc(b1-6)GalNAc,4.64
same,glycan array binding signal (z-score),[2],-0.27
same,glycan array binding signal (z-score),[3],-0.279
same,glycan array binding signal (z-score),[4],5.92
same,glycan array binding signal (z-score),[5],-0.224
same,glycan array binding signal (z-score),[6],-0.283
same,glycan array binding signal (z-score),[7],-0.238
same,glycan array binding signal (z-score),[8],-0.285
same,glycan array binding signal (z-score),[9],-0.288
same,glycan array binding signal (z-score),[10],-0.34
same,glycan array binding signal (z-score),[11],-0.277
same,glycan array binding signal (z-score),[12],-0.279
same,glycan array binding signal (z-score),[13],-0.278
